{"source": "PubChem BioAssay AID651558", "about": "(National Center for Advancing Translational Sciences (NCATS), 2012)", "note": "Hit rate of the full screen: of about 1,200 compounds, about 480 (40%) were called active. Not shown: some 29% with an inconclusive outcome. Calls come from the whole dose curve; as a rule, active = well fitted inhibition curve with a large enough effect; inconclusive = small, poorly fitted or top-dose-only effect; inactive = no such curve, though single readings can be large or run the other way. This is one part of the list. Potency is the fitted concentration of half-maximal effect."}
{"assay": "qHTS Assay to Find Inhibitors of Chronic Active B-Cell Receptor Signaling: Hit Validation in Primary Screen; note: nearly all actives have a fitted effect of over 75% in size", "conditions": "ABC-DLBCL IkB-luc/CBR ratio luminescence, 4 h; series mostly up to 46.1 µM", "in_short": "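Concentration series (3 nM to 46 uM) tested on TMD8 cells induced with doxycycline for 4 h. Filter-corrected green (IkBa fusion) over red (unfused) luciferase signal; Data were normalised to 10 uM MG-132 and untreated cell wells.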"}
{"compound": "CCN(CC)S(=O)(=O)c1ccc(N/N=C(\\C)c2ccc(OC)cc2O)nc1", "Potency": "inactive"}
{"compound": "Cc1ccc(CSc2nc3ccccc3cc2C=O)cc1", "Potency": "2.91 µM (active)"}
{"compound": "CCOc1ccc(S(=O)(=O)N(CC(=O)NN=C2CCN(C)CC2)c2ccc(C)cc2)cc1", "Potency": "inactive"}
{"compound": "CCOC(=O)c1cnc(Nc2nc3ccccc3o2)nc1CSC(=S)N1CCCCC1", "Potency": "inactive"}
{"compound": "CCCCNC(=S)NNC(=O)CCn1nc(C)c(Br)c1C", "Potency": "inactive"}
{"compound": "O=C(COc1ccc(Oc2ccccc2)cc1)NCc1cn2ccccc2n1", "Potency": "11.6 µM (active)"}
{"compound": "COc1cc(/C=N/N(C)c2ccccc2)ccc1O", "Potency": "inactive"}
{"compound": "Cc1ccc(C)c(-n2c3nc(=O)[nH]c(=O)c-3cc3cc([N+](=O)[O-])ccc32)c1", "Potency": "inactive"}
{"compound": "O=C(CSc1cccc[n+]1[O-])CSc1cccc[n+]1[O-]", "Potency": "inactive"}
{"compound": "COc1cc(/C=C/c2ccc3cccc(O)c3n2)cc(OC)c1OC", "Potency": "18.4 µM (active)"}
{"compound": "CCOc1ncccc1C(=O)N1CCN(c2cc(Cl)ccc2C)CC1", "Potency": "8.2 µM (active)"}
{"compound": "COc1ccc(COC(=O)c2cc([N+](=O)[O-])ccc2N2CCOCC2)cc1F", "Potency": "0.092 µM (active)"}
{"compound": "CCOc1ccccc1C1C2=C(COC2=O)Nc2cc3c(cc21)OCO3", "note": "(stereo not drawn)", "Potency": "1.3 µM (active)"}
{"compound": "CCN(CC(=O)NCc1ccc(F)cc1)C(=O)/C=C/c1ccc(OC)c(S(=O)(=O)NC(C)C)c1", "Potency": "18.4 µM (active)"}
{"compound": "COc1cc(-c2noc(C)c2/C=C/c2ccc(OC(C)=O)cc2)cc(OC)c1OC", "Potency": "4.61 µM (active)"}
{"compound": "COc1cccc(Nc2sc(C(=O)c3ccc(Cl)cc3)c(N)c2C(=O)NCc2ccc(C)cc2)c1", "Potency": "1.3 µM (active)"}
{"compound": "Cc1ccc(-n2cc(CNCCc3ncc(C)[nH]3)c(-c3ccc(F)cc3)n2)cc1", "Potency": "inactive"}
{"compound": "Cc1ccc2c(c1)C(=O)C(=O)N2CCOc1ccccc1", "Potency": "20.6 µM (active)"}
{"compound": "NCCNC(=O)Cc1ccc(NC(=O)Cc2ccc(Nc3ncnc4c3ncn4[C@@H]3O[C@H](CO)[C@@H](O)[C@H]3O)cc2)cc1", "Potency": "0.461 µM (active)"}
{"compound": "S=C(NCc1ccc2[nH]c3c(c2c1)CCCC3)Nc1ccccc1", "Potency": "inactive"}
{"compound": "CCCn1nnc(NC(=S)NC(=O)c2ccc(-c3ccc(Br)cc3)o2)n1", "Potency": "inactive"}
{"compound": "CCOC(=O)CSC1=C(C#N)C(c2ccc(C)s2)CC(=O)N1", "note": "(stereo not drawn)", "Potency": "16.4 µM (active)"}
{"compound": "C/C(=N\\NC(=O)c1c([N+](=O)[O-])c(C)nn1C)c1ccc(NC(=O)C2CCCC2)cc1", "Potency": "9.2 µM (active)"}
{"compound": "COc1ccc(N/C=C/C(=O)c2cc(OC)c(OC)c(OC)c2)cc1", "Potency": "7.31 µM (active)"}
{"compound": "CC(C)N=C(NS(=O)(=O)c1ccccc1)C(Cl)(Cl)Cl", "Potency": "3.26 µM (active)"}
{"compound": "O=C(N/N=C/c1cccs1)c1cc(-c2ccncc2)nc2ccccc12", "Potency": "2.59 µM (active)"}
{"compound": "CNC(=O)[C@H]1O[C@@H](n2cnc3c(NCc4cccc(I)c4)nc(Cl)nc32)[C@H](O)[C@@H]1O", "Potency": "2.31 µM (active)"}
{"compound": "O=C(N/N=C/C(Br)=C\\c1ccccc1)c1ccc2nc[nH]c2c1", "Potency": "inactive"}
{"compound": "O=C(N/N=C/c1ccc(Cl)cc1)c1n[nH]c2c1CCCC2", "Potency": "2.06 µM (active)"}
{"compound": "CCOc1ccc(S(=O)(=O)Nc2ccc3oc(C)c(C(=O)OCCOC)c3c2)cc1", "Potency": "8.2 µM (active)"}
{"compound": "CCOc1cc(CNc2ccc3c(c2)OCCO3)cc(Br)c1OCC", "Potency": "5.17 µM (active)"}
{"compound": "NC(=S)N/N=C/c1ccccc1OC(=O)/C=C/c1ccccc1", "Potency": "inactive"}
{"compound": "Cc1ccc2[nH]c(-c3cccc(F)c3)cc(=O)c2c1", "Potency": "4.11 µM (active)"}
{"compound": "Cc1cc(C)c2cc(C=O)c(Cl)nc2c1", "Potency": "3.66 µM (active)"}
{"compound": "NC(=O)c1c(NC(=O)CSc2nc(N)cc(=O)[nH]2)sc2c1CCCC2", "Potency": "9.2 µM (active)"}
{"compound": "CCOc1cc(C(=O)N/N=C(\\C)Cc2ccc(OC)cc2)cc(OCC)c1OCC", "Potency": "inactive"}
{"compound": "O=C(CN1CCC(NC(=O)Nc2ccc(F)cc2)CC1)Nc1ccccc1[N+](=O)[O-]", "Potency": "inactive"}
{"compound": "CCOC(=O)C1=C(C)c2ccccc2N(C(=O)OC)C1(C)C(=O)OCC", "note": "(stereo not drawn)", "Potency": "inactive"}
{"compound": "CCO[C@H]1OC(C(=O)NCc2nc3ccccc3[nH]2)=C[C@@H](C2CC2)[C@@H]1CCCO", "Potency": "18.4 µM (active)"}
{"compound": "CCN(CC)c1ccc2c(c1)OC(N)=C(C#N)C2c1cccnc1", "note": "(stereo not drawn)", "Potency": "1.03 µM (active)"}
{"compound": "COc1ccc(C2=Nn3c(nnc3-c3ccccn3)SC2)cc1OC", "Potency": "inactive"}
{"compound": "COc1cc(OC)cc(C(=O)Oc2c(CN3CCOCC3)cc(Cl)c3cccnc23)c1", "Potency": "inactive"}
{"compound": "CCCNS(=O)(=O)c1cccc(C(=O)OCc2cc(=O)oc3cc(OC)ccc23)c1", "Potency": "9.2 µM (active)"}
{"compound": "CCC(=O)Nc1nonc1-c1nc2ccccc2n1Cc1cccc2ccccc12", "Potency": "2.91 µM (active)"}
{"compound": "CC(=O)Nc1ccc(NS(=O)(=O)c2cc(-c3n[nH]c(=O)c4ccccc34)ccc2C)cc1", "Potency": "23.1 µM (active)"}
{"compound": "COc1ccc(C)cc1NS(=O)(=O)c1ccc(-c2cnc(C3CC3)o2)cc1", "Potency": "0.92 µM (active)"}
{"compound": "O=C(CCCN1C(=O)/C(=C/c2ccccc2OC(F)F)SC1=S)Nc1cccnc1", "Potency": "7.31 µM (active)"}
{"compound": "COc1cc2c(cc1OC)-c1cc(Nc3ccc(N(C)C)cc3)nc(=O)n1CC2", "Potency": "inactive"}
{"compound": "CCOC(=O)C(C)Oc1cccc2c(=O)n(CC(=O)NCc3ccco3)ccc12", "note": "(stereo not drawn)", "Potency": "18.4 µM (active)"}
{"compound": "Cc1ccc(S(=O)(=O)N2CCN(C(=O)CSc3n[nH]c(N)n3)CC2)c(C)c1", "Potency": "inactive"}
{"compound": "Cc1ccc(NC(=O)C(=O)NCC2CCCN2S(=O)(=O)c2cccs2)cc1C", "note": "(stereo not drawn)", "Potency": "inactive"}
{"compound": "CCONC(=O)Nc1ccccc1[N+](=O)[O-]", "Potency": "inactive"}
{"compound": "Nc1ncnc2c1ncn2[C@@H]1O[C@H](COP(=O)(O)O)[C@@H](O)[C@H]1O", "Potency": "inactive"}
{"compound": "Oc1ccc(CNc2ccccc2F)c2cccnc12", "Potency": "inactive"}
{"compound": "CCOc1c(Br)cc(CNc2ccc3c(c2)OCCO3)cc1OC", "Potency": "10.3 µM (active)"}
{"compound": "Cc1ccc(/C=N/NC(=O)c2cc(-c3cccnc3)nc3ccccc23)cc1", "Potency": "2.31 µM (active)"}
{"compound": "CCOc1ccc(CCNC(=O)c2cc(=O)[nH]c3ccc(S(=O)(=O)N4CCCCC4C)cc23)cc1OCC", "note": "(stereo not drawn)", "Potency": "inactive"}
{"compound": "COCCNC(=S)N/N=C(\\C)c1ccc(Cl)c(Cl)c1Cl", "Potency": "inactive"}
{"compound": "CCOC(=O)c1ccc(NC(=S)NNC(C)(C)C)cc1", "Potency": "inactive"}
{"compound": "O=C(Oc1c(CN2CCOCC2)cc(Cl)c2cccnc12)c1cccs1", "Potency": "inactive"}
{"compound": "CCCC(=O)Nc1ncnc2c1ncn2[C@@H]1O[C@@H]2COP(=O)(O)O[C@H]2[C@H]1OC(=O)CCC", "Potency": "inactive"}
{"compound": "COCCn1c(-c2cccc([N+](=O)[O-])c2)nc2c1c(=O)[nH]c(=O)n2Cc1ccccc1", "Potency": "inactive"}
{"compound": "COc1ccccc1-c1nc2c3ccccc3nc(=S)n2[nH]1", "Potency": "inactive"}
